Test results from PubChem BioAssay (NCI).
This is part of a sample that, as a whole, favours compounds with a hit. Of some 83,000 tested, about 20% had one in any assay.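 Compound tested at a single concentration for 48 hours in 96-well plates; a percent growth value below 10 was scored as active.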 Values without a mark were called inactive. Calls of active or inactive are those of the source.

These compounds were tested on SK-MEL-28 melanoma (assay: NCI-60 one-dose screen, 48 h (100 = growth as untreated, 0 = no growth, -100 = all killed)). Conditions: 10 µM unless noted.

Compound	growth
C=C(C)[C@@H]1CC[C@]2(C(=O)N3CCCNCC3)CC[C@]3(C)[C@H](CC[C@@H]4[C@@]5(C)CCC(=O)C(C)(C)[C@@H]5CC[C@]43C)[C@@H]12	103%
CCCCC[C@H]1CC=C2C(=O)C(Cl)=C[C@@H]2CC=CCCCC(=O)O[C@@H](CCCCC)CC=C2C(=O)C(Cl)=C[C@@H]2CC=CCCCC(=O)O[C@@H](CCCCC)CC=C2C(=O)C(Cl)=C[C@@H]2CC=CCCCC(=O)O1	52% [8 µM]
Cn1c(=O)c2c(ncn2CCC(=O)Nc2ccc(F)cc2)n(C)c1=O	114%
COc1cc(NC(C)CN(CC(C)C)C(C)C)c2ncccc2c1 (stereo unspecified)	122%
COc1ccc(/C=C/C(=O)NCC(C)O)cc1 (stereo unspecified)	102%
Cc1cc(N(CCCNc2ccnc3cc(Cl)ccc23)Cc2ccco2)nc(Cl)n1	77.7%
Cc1c(C)c2c(c(C)c1NC(=O)CCCCCCC(=O)O)CCC(C)(CCCC(C)CCCC(C)CCCC(C)C)O2 (stereo unspecified)	96.1%
CN(C)c1ccc(N=C2C=CC(=O)C=C2)cc1	97.4%
Fc1ccc(NCc2nnc(-c3ccc(Cl)cc3)o2)cc1	93.9%
COc1ccc(OCC(CO)N2CCN(c3ccccc3)CC2)cc1 (stereo unspecified)	103%
CCCCC(=O)OC1CCCCC1C (stereo unspecified)	98.4%
COc1ccc2c(c1)c(-c1nc(-c3cn(C)c4ncccc34)cs1)cn2CCN	99%
COc1ccc(CCN2C(=O)C(C)(C)SC2=S)cc1OC	102%
Cc1nnc2nc(N)[nH]n2c1=O	109%
Cc1cc(Cl)c2c(N(C)C)cccc2n1	113%
COc1ccccc1-n1cnc(N)c1C(=O)c1cc(OC)c(OC)c(OC)c1	51.5%
Cc1cc(N2CCCCC2)nc(N(CCNc2ccnc3cc(Cl)ccc23)Cc2ccco2)n1	38.9%
N#CC1=C(N)Oc2c(c(N)nn2-c2ccccc2)C1c1ccc(Cl)cc1Cl (stereo unspecified)	104%

Compound	growth
COc1ccc(NC(=O)c2ccc3c(c2)nc(-c2cc4ccccc4[nH]c2=O)n3-c2cc(C(C)(C)C)[nH]n2)cc1	93.2%
N#CC1=C(N)Oc2c(sc3c(F)cccc23)C1c1ccc(Cl)cc1 (stereo unspecified)	49.6%
Cc1ccc(Cc2cnc(NC(=O)/C=C/c3cccc(C)c3)s2)cc1	50.3%
Oc1cccc2oc(=S)[nH]c12	104%
COc1cc(/C=C/c2cc(/C=C/c3ccc(O)c(OC)c3)n(-c3ccccc3)c(=O)n2)ccc1O	78.8%
NC(=O)NCC1CCCCC1	110%
N#Cc1cnc2cc(OC[C@@H](O)CO)c(NC(=O)CC3CSSC3)cc2c1Nc1ccc(OCc2cccc(F)c2)c(Cl)c1	-71.9% (active)
Cc1nn2c(-c3nc4cc(Cl)c(Cl)cc4[nH]3)c(-c3ccc(F)cc3)nc2s1	22.9%
COc1ccc(-n2c(/C=C/c3ccc(O)c(OC)c3)cc(/C=C/c3ccc(O)c(OC)c3)nc2=O)cc1	58.5%
Cc1ccc2oc(=O)cc(-c3sc(N4CCCCC4)nc3-c3ccccc3)c2c1	103%
Nc1c2c(nc3ccc(Cl)cc13)CC(c1ccc(O)cc1)CC2=O (stereo unspecified)	57%
O=C1c2ccccc2C(=Cc2ccccc2)c2ccccc21	18.3%
C/C(=N\NC(=O)C(C)SC(C)C(=O)N/N=C(\C)c1cccnc1)c1cccnc1 (stereo unspecified)	113%
O=C1CCC/C=C\C[C@H]2C=C(Cl)C(=O)/C2=C/C[C@H](CCCCC(F)(F)F)OC(=O)CCC/C=C\C[C@H]2C=C(Cl)C(=O)/C2=C/C[C@H](CCCCC(F)(F)F)O1	-52.6% [7.5 µM] (active)
O=C1/C(=C\c2ccco2)SC(=S)N1CCc1ccc(O)cc1	98.3%
O=C(O)/C(=C/c1ccc(O)cc1)c1ccccc1	102%
CCCCC/C(=C\c1ccccc1)C1OC(C)C(C)O1 (stereo unspecified)	106%
Cc1cc(C=O)c(C)c2c1[nH]c1ccccc12	110%
